LGR2 inh = inhibitors of bursicon-induced Drosophila LGR2 receptor cAMP signaling; inhibition, % at 9.99 µM; actives 0.35% (n = 380,000); AID 720647; HEK293 LGR2, CRE-luciferase, bursicon-stimulated, 4 h;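 active = drop in luminescence signal, shown as inhibition above about 50% in the replicate tests, limit read from the data, passing the limit was not always enough; inconclusive = probably only some replicates passing the limit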;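 also: agonist challenge used bursicon conditioned medium at about half maximal strength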
TRPM1 prom inh = inhibitors of MITF-driven TRPM1 promoter in melanoma cells; SK-MEL-5 TRPM1 promoter luciferase, 24 h; inhibition, % at 12.5 µM; actives 0.83% (n = 330,000); AID 488899;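 active = mean inhibition across replicates of 60% or more, whatever share of single replicates reaches that level; inconclusive = some that reach 60%, reason not given; inactive = mean inhibition across replicates below 60%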
EWS-Fli block = blocks EWS/Fli oncoprotein-driven transcription. A673 NR0B1-luciferase reporter, viability-normalised. inhibition, % at 12.6 µM. actives 0.67% (n = 350,000). AID 651661;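 active = mean inhibition of at least 50% after viability correction, with every replicate also passing that limit; inconclusive = mean reaches 50% but only one of two replicates passes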;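 also: firefly luciferase signal divided by Alamar Blue viability fluorescence both relative to DMSO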
PAX8 reporter = lowers PAX8-driven luciferase in RMG-I cells | RMG-I TPO-luciferase reporter, SteadyGlo, 24 h | inhibition, % at 12.6 µM | actives 1.2% (n = 360,000) | AID 652154;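 active = mean replicate inhibition at least 60% with every replicate also reaching 60%; inconclusive = only one of the two criteria is met; inactive = mean below 60% and not all replicates reaching 60%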;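 also: luciferase light reporting Pax8 driven TPO promoter activity; plate controls were median of neutral control wells for no effect and mitoxantrone controls for full effect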
PGC1a acetyl inh = PGC1a acetylation modulation, inhibitor mode. U2OS PGC1a acetylation, AlphaScreen anti-acetyl-lysine; with virally co-expressed GCN5 acetyltransferase. actives 0.17% (n = 350,000). inhibition, % at 15.6 µM;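 active = every replicate shows inhibition of at least 40%; inconclusive = mean inhibition at least 40% but some replicate below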;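 also: 0% = neutral control wells and 100% = positive control wells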
EBV LMP1 NFkB = Epstein-Barr LMP1 NF-kappaB reporter inhibition; LMP1-induced NF-kappaB luciferase reporter cells, luminescence; inhibition, % at 12.5 µM; actives 0.69% (n = 350,000); AID 504558; in the data active = inhibition above about 41%; inconclusive = no clear call, values can overlap the other calls;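 also: 0% = neutral control wells and 100% = reference inhibitor control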
Starred values were filed as active, the others as inactive; u = inconclusive; x = not tested or not shown. Only some compounds are listed: those with a hit (about 2.2% of all), similar ones and a draw of the others.

SMILES	LGR2 inh	TRPM1 prom inh	EWS-Fli block	PAX8 reporter	PGC1a acetyl inh	EBV LMP1 NFkB
C/C=C/c1ccc([C@H]2[C@@H](CN(C)S(C)(=O)=O)N(C(C)=O)[C@H]2CO)cc1	9	x	-12	6	6	x
CCCC(=O)N(Cc1cc(=O)[nH]c2ccccc12)c1ccc(C)cc1C	1	9	0	24	-10	0
C[C@@H]1CN([C@H](C)CO)S(=O)(=O)c2ccc(-c3cccnc3)cc2O[C@@H]1CN(C)C(=O)c1cccc(F)c1	-1	x	-4	x	9	x
COc1ccc(S(=O)(=O)N(C)C[C@H]2OCCCC[C@@H](C)Oc3ccc(NC(=O)Nc4ccc(C(F)(F)F)cc4)cc3C(=O)N([C@@H](C)CO)C[C@H]2C)cc1	-5	x	-4	8	7	x
Cc1ccc(S(=O)(=O)Nc2ccc3c(c2)C(=O)N([C@@H](C)CO)C[C@H](C)[C@@H](CN(C)C(=O)NC(C)C)O3)cc1	-14	x	-2	-11	5	x
CCN1CCN(Cc2ccc(NC(=O)c3cc(NC(=O)C(=O)c4c[nH]c5ccccc45)cc(OC)c3)cc2C(F)(F)F)CC1	-23	58	54*	95*	x	-35
OC[C@@H]1[C@H](c2ccc(-c3ccc(F)cc3)cc2)[C@@H]2CN(CCC(F)(F)F)CCCCN12	-5	x	x	93*	-16	x
Cc1c(C#N)c(O)n(CCO)c(=O)c1N=Nc1ccc2c(c1)COC2=O	18	62*	12	-17	-3	18
CC(C)NC(=O)Nc1ccc2c(c1)C(=O)N([C@@H](C)CO)C[C@@H](C)[C@@H](CN(C)Cc1ccc(C(=O)O)cc1)O2	1	x	2	-36	1	x
C/C=C(/C)C(=O)O[C@@H]1c2c(ccc3ccc(=O)oc23)O[C@@H]1C(C)(C)OC(=O)/C(C)=C\C	58*	4	9	51	-29	-5
CN(CC(=O)N1CCN(Cc2ccccc2)CC1)S(=O)(=O)c1cccc2nsnc12	19	1	9	-11	x	2
CCCCCCCCCCCCCC(=O)NO	25	8	55*	5	-8	-3
COc1ccc(NC(=O)Nc2cccc3c2O[C@@H](CN(C)Cc2ccc(Cl)c(Cl)c2)[C@@H](C)CN([C@@H](C)CO)C3=O)cc1	5	x	-1	x	6	x
CCCNC(=O)N(C)C[C@H]1Oc2cc(-c3ccccc3F)ccc2S(=O)(=O)N([C@H](C)CO)C[C@H]1C	-15	x	8	-15	6	x
COc1ccc(NC(=O)c2ccc(-c3ccc(-c4noc(C)n4)cc3C)cc2)cc1N1CCN(C)CC1	104*	u	9	32	-40	-19
CCOC(=O)c1c(C)sc2c1N(C(=O)CCl)c1cc(Cl)ccc1S2	x	82*	x	x	-3	-4
N=c1n(CC(=O)c2ccc(Br)cc2)c2ccccc2n1Cc1ccccc1	4	90*	-3	-24	-6	9
Cn1cnnc1Sc1ccc(/C=C/C(=O)c2ccc(O)cc2)cc1[N+](=O)[O-]	66*	5	69*	1	-58	-6
CCOc1cc(/C=C2/C(=N)N3N=C(CC)SC3=NC2=O)ccc1OC(=O)c1ccco1	17	9	x	0	3	43*
C[C@H](CO)N1C[C@H](C)[C@H](CN(C)CC2CCCCC2)Oc2ccc(NS(=O)(=O)c3cn(C)cn3)cc2C1=O	-13	x	16	x	2	x
Cc1noc(C)c1NC(=O)N(C)C[C@@H]1OCCCC[C@@H](C)Oc2ccc(N(C)C)cc2C(=O)N([C@H](C)CO)C[C@@H]1C	22	x	-2	-9	-5	x
COc1ccc(OC)c(N/C=C/C(=O)c2ccccc2)c1	96*	53	81*	78*	x	72*
C[C@@H]1CN([C@H](C)CO)C(=O)c2cc(NS(=O)(=O)c3ccc(F)cc3)ccc2O[C@@H](C)CCCCO[C@H]1CN(C)Cc1ccccc1	-3	x	5	77*	-10	x
C[C@@H]1CCCCO[C@@H](CN(C)Cc2ccccc2)[C@@H](C)CN([C@@H](C)CO)C(=O)c2cc(NC(=O)C3CCCCC3)ccc2O1	-10	x	-1	9	17	x
CC(=O)Nc1ccc(NC2=C/C(=N/S(=O)(=O)c3cccs3)c3ccccc3C2=O)cc1	98*	102*	18	83*	70*	2
SMILES	LGR2 inh	TRPM1 prom inh	EWS-Fli block	PAX8 reporter	PGC1a acetyl inh	EBV LMP1 NFkB
CCOC(=O)N1CCC(NC(=O)C2CCCN(Cc3nc(-c4cccc(Cl)c4)oc3C)C2)CC1 (configuration not stated)	-9	25	22	3	1	53*
COc1ccc(NC(=O)N(C)C[C@@H]2Oc3cc(C#CCC(C)C)ccc3S(=O)(=O)N([C@@H](C)CO)C[C@@H]2C)cc1	-8	x	2	65*	-6	x
CC=Cc1ccc2n(c1=O)C[C@H]1[C@H](CO)[C@@H](C(=O)N3CCN(C)CC3)N(Cc3ccccc3OC)[C@@H]21 (mixture of isomers)	6	x	3	x	x	x
O=C(N/N=C(\c1ccccc1)c1ccccn1)c1ccccc1Cl	13	59	x	72*	x	24
CCOc1ccc(C(=O)Nc2ccc(Cc3ccncc3)cc2)cc1Br	-5	-11	-1	95*	19	5
Cc1ccc(-c2cnc3c(c2)C(=O)N([C@@H](C)CO)C[C@@H](C)[C@H](CN(C)C)O3)cc1	19	x	-20	x	109*	x
COc1ccccc1N1CCN(Cc2cc(Br)c(O)c3ncccc23)CC1	33	71*	31	100*	21	17
CO[C@H]1CN(C)C(=O)c2ccc(NC(=O)NC(C)C)cc2OC[C@H](C)N(C)C[C@H]1C	12	x	3	x	1	x
C[C@@H]1CN([C@@H](C)CO)C(=O)c2cc(-c3cccc(F)c3)cnc2O[C@H]1CN(C)C	-2	x	-8	x	16	x
Cc1ccc(S(=O)(=O)N[C@H]2CC[C@H](CCn3cc(C4(O)CCCC4)nn3)O[C@@H]2CO)cc1	31	x	0	-1	1	x
O=[N+]([O-])c1ccc(NN=Cc2ccc(O)cc2O)nc1	8	1	-88	15	8	3
CCCCn1c(SCC(=O)NCc2ccc3c(c2)OCO3)nnc1C(CC)N(C)C (configuration not stated)	-7	-10	5	6	44*	-3
CCCCCCCCC(c1nc2ccccc2[nH]1)N1CCN=C1c1cc2ccccc2[nH]1 (configuration not stated)	80*	x	38	27	-29	x
O=C(Oc1ccc[nH]c1=O)c1cc([N+](=O)[O-])cc([N+](=O)[O-])c1	-1	-13	9	0	53*	-9
C[C@@H]1CN([C@@H](C)CO)C(=O)c2cc(NS(=O)(=O)c3ccc(F)cc3)ccc2O[C@H]1CN(C)Cc1ccc(C(F)(F)F)cc1	28	x	-11	-19	3	x
C[C@@H]1CN([C@H](C)CO)C(=O)CCCn2nncc2CO[C@@H]1CN(C)C(=O)Nc1ccc(C(C)(C)C)cc1	-13	x	-6	5	0	x
C[C@H](CO)N1C[C@H](C)[C@@H](CN(C)Cc2ccccc2)Oc2ccc(NS(=O)(=O)c3ccc(Cl)cc3)cc2C1=O	11	x	-1	-7	-11	x
CN1\C(=C/C=C/C=C/C=[N+](C)C)C(C)(C)c2ccccc21	x	59	66*	51	x	7

Bioassay records: PubChem BioAssay, Broad Institute
